High-throughput results deposited in PubChem by several laboratories.
phage Ecoli inh = E. coli growth loss with phage present. growth absorbance. inhibition, % at 11.9 µM. 360,000 tested, 0.26% active; in the data active = inhibition above about 11%
E coli growth-1 = blocks Escherichia coli growth | OD600, 23 h; active compounds read low | AID 1053175 | 330,000 tested, 0.21% active | OD600 absorbance (no concentration beside the values);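 active = OD600 absorbance below the run mean of sample wells minus 3.6 SD, in any replicate, cut at about 0.56 in these data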
AddAB inh = less growth of phage-infected E. coli with AddAB | 330,000 tested, 0.29% active | inhibition, % at 11.9 µM | E. coli expressing H. pylori AddAB, absorbance growth; in the data active = inhibition above about 12%;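 also: 0% = vehicle wells of infected cells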
Tat transport = inhibitors of E. coli Tat protein transport; E. coli MC4100 TorA-mCherry Tat export, fluorescence; inhibition, % at 10 µM; 340,000 tested, 0.036% active; AID 488895;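 active = mean replicate inhibition at least 50% and at least half of replicates individually reaching 50%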;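 also: exported cargo escapes ClpAP degradation while cytoplasmic cargo is degraded and loses fluorescence; 0% = median of neutral control wells and 100% = median of NaSCN control wells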
E coli growth-2 = reduces bacterial viability in AddAB counter-screen. E. coli V3065 growth, OD600 absorbance, 18 h. inhibition, % at 11.9 µM. 330,000 tested, 0.27% active. AID 449728;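 active = inhibition above the campaign's mean inhibition across all tested compounds plus 3 SD, cut at about 9.9% in these data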;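 also: uninfected addAB+ strain grown without phage in ampicillin broth; 0% = DMSO wells and 100% = ciprofloxacin 0.95 µg/ml wells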
AddAB confirm = growth loss of T4-infected E. coli expressing H. pylori AddAB, confirmed; shares compounds with AddAB inh; E. coli V3065 expressing H. pylori AddAB, T4 phage, OD; T4 phage with gene 2 nonsense mutations; inhibition, % at 11.9 µM; 880 tested, 64% active; AID 488942;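 active = mean inhibition above a set limit taken from the earlier primary screen, cut at about 13% in these data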;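 also: higher means less bacterial growth since AddAB block lets phage replicate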
RecBCD counter = counter-screen: growth loss of RecBCD+ E. coli with mutant T4 phage; inhibition, % at 11.9 µM; shares compounds with AddAB inh; 880 tested, 73% active; E. coli V66 + mutant T4 phage, OD growth;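 active = mean inhibition above the mean of solvent-only control wells plus 3 SD, cut at about 4% in these data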;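 also: optical density read after an 18 h incubation at 37 °C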
bact viab count = counter-screen: bacterial growth inhibition | AID 488956 | shares compounds with AddAB inh | 880 tested, 35% active | inhibition, % at 11.9 µM | bacterial viability, absorbance (AddAB counterscreen); in the data active = inhibition above about 25%
Active calls of the source: *; / = no result shown. In the library only some 0.5% were active in any assay of this set; here they are far more common.

SMILES	phage Ecoli inh	E coli growth-1	AddAB inh	Tat transport	E coli growth-2	AddAB confirm	RecBCD counter	bact viab count
OC(c1ccc(F)cc1)c1ncc(-c2ccc(Oc3ccccc3)cc2)[nH]1 (stereo unspecified)	5	/	/	/	/	/	/	/
O=C(Nc1cccc(Cl)c1)c1cccc(Oc2ccc([N+](=O)[O-])cc2Cl)c1	4	0.72	2	-2	2	/	/	/
Nc1ncn(C2CC(O)C(CO)O2)c(=O)n1 (stereo unspecified)	/	0.65	/	/	/	/	/	/
CCCCCCSc1ccc(C2N[C@@](C)(C(=O)OC)C3C(=O)N(CC)C(=O)C23)cc1 (stereo partly specified)	/	0.73	/	/	/	/	/	/
O=Nc1ccc(O)c2ncccc12	2	0.4*	12*	5	12*	98*	3	17
O=C(O)c1nnn(-c2cc(C(F)(F)F)cc(C(F)(F)F)c2)c1-c1ccccc1	1	0.71	19*	-5	2	-1	0	-2
c1cncc(-c2cn(CC3CCC(C4CCC(Cn5cc(-c6cccnc6)nn5)O4)O3)nn2)c1 (stereo unspecified)	/	0.66	/	/	/	/	/	/
Oc1ccc(N=Cc2ccc(O)c(O)c2)cc1	/	0.68	1	-6	0	/	/	/
COc1ccc(N2C(=O)N3C(c4ccc(Cl)cc4)C4C(=O)N(C5CCCCC5)C(=O)C4[C@]3(Cc3ccc(Cl)cc3)C2=O)cc1 (stereo partly specified)	/	0.72	/	/	/	/	/	/
CCOC(=O)c1ccc(NC(=O)CSc2ccc(-c3cccnc3)nn2)cc1	5	/	16*	-15	4	3	4.1*	0
O=C(Cn1cc(C(=O)c2ccco2)c2ccccc21)Nc1ccccc1F	10	0.66	13*	-5	11*	11	11*	11
O=C(CSc1ncccn1)NC(=O)Nc1ccc2c(c1)OCCO2	7	0.56	12*	-4	9	8	6.4*	5
CCC(=NO)c1c(O)c2c(n(-c3ccccc3)c1=O)CCCC2	/	0.65	/	/	/	/	/	/
COc1c(O)cc2oc(-c3ccc(O)cc3)cc(=O)c2c1O	3	0.63	3	-7	-1	/	/	/
COc1ccccc1-[n+]1c(C)cc(/C=C2\Sc3ccccc3N2C)cc1C	13*	0.36*	23*	-7	19*	33*	18*	30*
Cc1ccc2sc(-c3ccc(NC(=O)C=CC(=O)O)cc3)nc2c1	/	0.66	/	/	/	/	/	/
CCn1cc(C(=O)NCCC(C)C)c(=O)c2cc(F)c(N3CCN(C(=O)c4ccco4)CC3)cc21	3	0.15*	26*	3	16*	99*	2	36*
O=C(NN1C(=O)CSC1=S)C(=O)NN1C(=O)CSC1=S	13*	0.66	12*	-7	12*	34*	16*	28*
Cn1cc(S(=O)(=O)N2CCOCC2)cc1C(=O)NCCc1ccccc1	/	0.72	99*	-1	99*	-3	-1	-2
CC(=O)n1cc(C=NNC(N)=S)c2ccccc21	/	0.71	/	/	/	/	/	/
O=[N+]([O-])c1ccc2c(c1)C(N1CCOCC1)C(=CCOc1ccc(Cl)cc1Cl)O2 (stereo unspecified)	/	0.76	/	/	/	/	/	/
O=C(NCc1cccnc1)c1ccc([N+](=O)[O-])o1	17*	0.5*	17*	-7	13*	71*	7.9*	18
CCOCCCn1c(SC(C(=O)Nc2cc(C)ccc2C)c2ccccc2)nnc1-c1ccc(Cl)cc1 (stereo unspecified)	1	0.78	33*	-3	68*	2	-1	-3
CN(C)Cc1c(C(=O)NN=CC2CC=CCC2)nnn1-c1nonc1N (stereo unspecified)	/	0.65	/	/	/	/	/	/
CC(=NNc1ccc([N+](=O)[O-])cc1)c1cc2ccccc2o1	/	0.74	/	/	/	/	/	/
SMILES	phage Ecoli inh	E coli growth-1	AddAB inh	Tat transport	E coli growth-2	AddAB confirm	RecBCD counter	bact viab count
Oc1c(Cl)cc(Cl)cc1Sc1cc(Cl)cc(Cl)c1O	/	/	15*	/	16*	10	15*	12
O=C(Oc1c(Cl)cc(Cl)c2cccnc12)c1ccco1	61*	0.056*	50*	-30	48*	63*	60*	58*
CC1CC(=NNC(=O)c2ccc([N+](=O)[O-])cc2)CC(C)(C)C1 (stereo unspecified)	/	0.69	/	/	/	/	/	/
COc1ccc(OC)c(C2CC(=O)C(C)C(c3cc(OC)ccc3OC)N2)c1 (stereo unspecified)	2	0.69	13*	4	11*	-4	-1	0
COc1cc(C=NNC(=O)c2ccc(-c3ccccc3)cc2)cc(OC)c1O	/	0.69	/	/	/	/	/	/
Cc1onc(-c2ccccc2)c1C(=O)O/N=C(\N)c1ccc([N+](=O)[O-])o1	-16	/	16*	3	7	33*	3	6
O=C(NC(NC(=S)Nc1ccccc1O)C(Cl)(Cl)Cl)c1ccco1 (stereo unspecified)	6	0.61	9	-14	4	/	/	/
Cc1ccc2nc(C)c(C(=O)NN=Cc3cccs3)n2c1	/	0.67	/	/	/	/	/	/
O=[N+]([O-])c1cc(O)c2ncccc2c1	4	0.13*	14*	/	16*	34*	8.9*	4
CCN(C(=O)C1CCCN(c2nc(-c3ccc(OC)cc3)no2)C1)c1ccccc1F (stereo unspecified)	1	0.77	22*	2	4	-2	1	-3
CC(=O)O[C@]1(C(C)=O)CCC2C3C=C(Cl)C4=CC(=O)C5CC5[C@]4(C)C3CC[C@@]21C (stereo partly specified)	/	0.71	/	/	/	/	/	/
S=C(NCCCc1ccccc1)Nc1ccccc1	-1	0.68	/	-5	/	/	/	/
O=C1CCC(c2ccccc2)=NN1	0	0.7	2	-5	-2	/	/	/
CC(=O)c1cccc(NC(=O)CCNS(=O)(=O)c2cccc3nonc23)c1	5	0.68	13*	-17	7	6	4.5*	5
Cc1ccc2nc(/C(C#N)=C\c3ccc([N+](=O)[O-])o3)[nH]c2c1	6	0.6	43*	-18	10*	67*	5.2*	15
COc1cc2c(cc1OC)-c1nnc(C)n1C1(CCCC1)C2	3	0.72	24*	5	11*	2	1	1
c1ccc2nc(-c3ccc(N4CCOCC4)cc3)ccc2c1	4	0.68	40*	-1	43*	-4	-1	-4
O=c1nccc(N/N=C/c2ccccc2O)[nH]1	2	/	/	0	/	/	/	/
